# PP5 inh: PP5 (human) phosphatase inhibition; inhibition, % at 6.7 µM; purified PP5c, OMFP substrate fluorescence; 320,000 compounds, 0.18% hits; P53041;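 active = inhibition above the campaign's mean inhibition across all tested compounds plus 3 SD, cut at about 9.5% in these data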;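 note: 0% = DMSO only and 100% = 100 µM cantharidin control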
# Target sequence (P53041 whole entry, looked up): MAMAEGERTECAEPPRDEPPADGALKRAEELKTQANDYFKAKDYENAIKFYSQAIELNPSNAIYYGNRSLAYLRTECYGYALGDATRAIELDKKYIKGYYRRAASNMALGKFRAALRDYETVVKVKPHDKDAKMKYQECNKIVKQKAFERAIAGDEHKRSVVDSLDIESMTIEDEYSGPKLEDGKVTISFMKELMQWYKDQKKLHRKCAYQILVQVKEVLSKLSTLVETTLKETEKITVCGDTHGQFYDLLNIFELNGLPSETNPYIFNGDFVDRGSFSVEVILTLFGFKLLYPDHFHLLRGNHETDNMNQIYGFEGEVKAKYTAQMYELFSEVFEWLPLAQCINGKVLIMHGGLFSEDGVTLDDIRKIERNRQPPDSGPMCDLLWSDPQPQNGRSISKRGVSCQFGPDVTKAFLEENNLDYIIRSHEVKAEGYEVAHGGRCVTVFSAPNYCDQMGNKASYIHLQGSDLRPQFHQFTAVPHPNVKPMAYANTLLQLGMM
# PG9 Ab binder: binds the HIV-1 gp120 antibody PG9 | TR-FRET gp120-PG9 antibody binding | inhibition, % at 6.7 µM | 360,000 compounds, 0.43% hits | AID 624416; in the data active = inhibition above about 8.5%
# proKLK7 act: activators of human kallikrein-7 zymogen; activation, % at 7 µM; AID 652039; purified proKLK7, EDANS-DABCYL substrate fluorescence; 100% is mature enzyme control, 0% vehicle; P49862; 370,000 compounds, 0.9% hits;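 active = activation above the mean of all tested compounds plus 3 SD, computed per campaign excluding outliers beyond control limits, cut at about 13% in these data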
# GASC-1 inh: blocks human GASC-1 demethylase activity. Q9H3R0. 330,000 compounds, 0.069% hits. GST-JMJD2C(1-420) H3K9me3 demethylation, DELFIA europium. inhibition, % at 2.35 µM;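 active = more than half of a compound's replicate wells show inhibition beyond 50%, single wells judged on their own value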;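 note: signal counts dimethyl H3K9 product captured on neutravidin plate; 0% = median of DMSO wells and 100% = 0.3 times that DMSO median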
# PP1 counter: PP1-alpha (human) inhibition in PP5 counter-screen; purified PP1alpha, OMFP fluorescence; inhibition, % at 6.7 µM; 320,000 compounds, 0.9% hits;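 active = inhibition above the mean inhibition of all tested compounds plus 3 SD, computed separately for each screening campaign, cut at about 15% in these data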
# NR1D1 modulator: Rev-erb alpha (human) modulation. activity, % at 10 µM. P20393. 370,000 compounds, 0.79% hits. Rev-erbα–FITC-DNA binding, fluorescence polarization, 90 min;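 active = activity above about 14%, limit read from the data; passing the limit was not always enough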;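 note: 0% = DMSO wells with 35 nM protein and 100% = DMSO wells with 750 nM protein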
# Rev-erbA confirm: Rev-erb alpha (human) modulation, hit confirmation | AID 1259319 | 3,000 compounds, 61% hits | shares compounds with NR1D1 modulator | activation, % at 25 µM | Rev-erb alpha FITC-DNA binding, fluorescence polarization, 90 min;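 active = activation at or above a set limit, or at least 3 SD above the negative control mean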;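 note: 0% = 35 nM protein with DMSO and 100% = 750 nM protein high control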
# RORg counter: counter-screen for Rev-erb alpha modulators: RORgamma DNA binding | shares compounds with NR1D1 modulator | IC50, µM | AID 1259320 | 910 compounds, 8% hits | purified RORgamma protein-FITC-DNA binding, fluorescence polarization;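 active = Compounds whose fitted half-maximal concentration for disrupting protein-DNA binding is below 10 micromolar; the record names Rev-erb in its text, so the target is in doubt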
# Active calls of the source: *; i = inactive; . = not tested or not shown; + = active, no number. Shown are actives, neighbours in structure and some others; about 2.8% of the full set was active somewhere.
SMILES,PP5 inh,PG9 Ab binder,proKLK7 act,GASC-1 inh,PP1 counter,NR1D1 modulator,Rev-erbA confirm,others
CCN(CC)c1ccc2c(O)cc(=O)oc2c1,0,-2,1,14,10,1,.,
COCCn1c(-c2ccc(Cl)cc2Cl)nc2c(c(=O)c3ccccc3n2C)c1=O,0,-2,0,8,2,65*,23*,
CN1C(=O)c2cccc3c(N(C)C)ccc(c23)C1=O,6,-5,1,-3,-3,27*,29*,
C[C@H](NC(=O)c1ccccc1)C(=O)Nc1nc(-c2ccccn2)cs1,2,-1,0,-3,7,-3,.,
COC(=O)C1=C(C)N(Cc2cccc(C(F)(F)F)c2)C(=NCc2cc(OC)c(OC)c(OC)c2)NC1c1ccccc1 (centres undefined),.,-1,0,.,.,-3,.,
CCCCn1c(-c2ccc(F)c(F)c2)nc2cc3[nH]c(=O)c(C(C)C)nc3cc21,6,-2,-2,14,12,18*,14,
CCOC(=O)c1c(NC(=O)CSc2nc3ccccc3c(=O)n2-c2ccccc2)sc(C(C)=O)c1C,3,1,0,-5,-3,140*,15,
COc1ccc(-c2nc3c(C)cc(Br)cn3c2Cc2ccccc2C(F)(F)F)cc1OC,.,3,0,.,.,11,.,
CCOC(=O)[C@]12CCCC=C1N(Cc1ccc(OC)cc1)C(=O)[C@@H]2CC(=O)NCCCN1CCCC1=O,.,.,1,.,.,-5,.,
Cc1ccc2[nH]c(C)c(/C=C/c3cc[n+](C)cc3)c2c1,.,-26,1,-3,.,235*,182*,RORg counter=>40
Cn1c(=O)c(-c2ccccc2)c(O)c2ccccc21,2,-3,0,2,-2,2,.,
COc1ccc2c(c1)c(=O)oc1c(C)c(OCC(=O)N3CCc4ccccc4C3)ccc12,3,1,-3,3,-2,20*,-10,
Cc1nc(N(C)C2CCCCC2)c2nnn(Cc3ccc(F)cc3)c2n1,.,-1,0,.,.,31*,-6,
CC(C)(O)c1ccccc1CC[C@@H](SC1(CC(=O)O)CC1)c1cccc(/C=C/c2ccc3ccc(Cl)cc3n2)c1,.,.,.,.,.,-2,.,
COc1cc(-c2nc(-c3ccc(Br)o3)no2)cc(OC)c1OC,3,-1,-1,6,-2,27*,8,
N#C/C(C(=O)Oc1ccccc1)=C1/Nc2ccccc2-c2ccccc21,.,2,0,-3,.,44*,31*,
Nc1[nH]c(C(=O)c2ccccc2)c(-c2ccccn2)c1C(=O)c1c[nH]c2ccccc12,.,0,0,.,.,-3,.,
CCCN(CCC)S(=O)(=O)c1ccc(C(=O)Nc2nc(-c3ccccc3)c(C(=O)OCC)s2)cc1,1,0,1,15,-1,33*,12,
O=C1c2cccc3c(N4CCCCC4)ccc(c23)C(=O)N1c1cccc(O)c1,-3,-1,1,0,4,61*,62*,RORg counter=>40
N#Cc1cc(C#N)c(N2CCN(c3cccc(Cl)n3)CC2)nc1N,5,-2,1,-3,0,26*,71*,RORg counter=i
CCOc1ccccc1NC(=O)CSc1ncnc2c1oc1ccccc12,3,-2,0,-44,1,+,+,
COc1cc(S(N)(=O)=O)c(OC)cc1N,4,-1,0,-14,-2,3,.,
COC(=O)c1sccc1NC(=O)c1ccccc1C(=O)O,1,1,1,-1,-5,-2,.,
COc1ccc(C2CC(c3ccccc3)=NN2C(=O)c2cccs2)cc1 (centres undefined),3,0,0,-9,4,-3,.,
O=C1C2C(CC3c4ccccc4CCN32)CN1c1ccccc1 (centres undefined),.,.,-24,.,.,-7,.,
SMILES,PP5 inh,PG9 Ab binder,proKLK7 act,GASC-1 inh,PP1 counter,NR1D1 modulator,Rev-erbA confirm,others
CC(=O)Nc1ccc(N2C(=O)c3cccc4c(O)ccc(c34)C2=O)cc1,-8,-7,-4,-5,-8,29*,40*,RORg counter=1.2*
Cn1c(NC(=O)c2ccco2)c(-c2ccccc2)c(=O)c2ccccc21,-1,-1,1,-28,0,-1,.,
Cc1cc(-c2ccccc2)[nH]c(=O)c1S(=O)(=O)c1ccc(Cl)cc1,0,4,1,-9,-3,51*,21*,
CC(C)(C)OC(=O)N1CCC2CCN(CCc3ccccc3)CC21 (centres undefined),.,-2,0,.,.,-12,.,
O=c1oc(C2(O)CCCCC2)cc2ccc(-c3ccc4[nH]ccc4c3)cc12,.,-5,-1,.,.,22*,11,
O=C(NCC1COCCO1)C1CCN(S(=O)(=O)c2cccc3ccccc23)CC1 (centres undefined),.,.,0,.,.,7,.,
COC(=O)c1ccccc1NC(=O)C1=CC(c2cccs2)=NS(=O)(=O)N1C,2,1,0,-24,0,52*,32*,RORg counter=3*
O=C(Oc1ccc2c3c(c(=O)oc2c1)CCCC3)c1cccs1,2,-1,-24,-13,-1,-5,.,
O=C(OCCN1C(=O)c2cccc3c(N4CCOCC4)ccc(c23)C1=O)c1ccc(Cl)cc1Cl,1,1,-4,2,9,260*,206*,RORg counter=4.5*
CCOC(=O)Cn1cc(CN2C(C(=O)OC)CN(C3CC3)CCS2(=O)=O)nn1 (centres undefined),.,.,-1,.,.,-1,.,
CCc1nc(SCC(=O)Nc2cc(C)on2)c2c(C)c(C)sc2n1,1,0,0,5,-8,5,.,
CN(c1ccccc1)S(=O)(=O)c1ccc(C(=O)NNC(=O)c2ccccc2)cc1,0,3,0,.,2,2,.,
Cc1ccc(OCC(=O)c2cc(C)n(-c3cc(C)on3)c2C)c([N+](=O)[O-])n1,.,0,0,.,.,3,.,
COc1cc(OC)c2c(N)c(C#N)c(C(F)(F)C(F)(F)F)nc2c1,2,2,-1,-4,-1,3,.,
Cc1coc2c(C)c3oc(=O)c(CCC(=O)N(C)CC(=O)O)c(C)c3cc12,0,0,6,-2,-2,2,.,
Cc1nn(CCC(=O)NNC(=O)NCc2ccccc2)c(C)c1[N+](=O)[O-],.,.,1,.,.,5,.,
CCOC(=O)c1sc(NC(=O)c2ccccc2OC)nc1C,0,-1,0,3,-3,40*,23*,
COc1ccc(N/C=C(\C=C\C#N)S(=O)(=O)c2ccccc2)cc1,-1,1,0,-7,1,22*,3,
CCOc1ccc(OCC(=O)N2CCC3(CC2)CC(=O)c2ccccc2O3)cc1,0,2,0,-12,2,-6,.,
Cc1ccc(-c2cc(C(=O)NN=Cc3c(O)ccc4ccccc34)[nH]n2)cc1C,.,.,-69,.,.,22*,16*,
O=C(Nc1ccccc1C(F)(F)F)OC1CC2CC1[C@H]1CCCCN1C2 (some centres undefined),.,.,0,.,.,-1,.,

# Bioassay records: PubChem, several laboratories
